Compounds with a hit are over-represented: about 0.43% of the library has one in this group of screens.
GLA spleen mod – alpha-galactosidase A (human) modulation; P06280; 240,000 compounds, 0.008% hits; Potency, µM (series often up to 80 µM), hits mostly inhibitors; human spleen homogenate, 4MU-alpha-Gal fluorescence, 40 min
Target sequence (P06280 32-429 limits assumed): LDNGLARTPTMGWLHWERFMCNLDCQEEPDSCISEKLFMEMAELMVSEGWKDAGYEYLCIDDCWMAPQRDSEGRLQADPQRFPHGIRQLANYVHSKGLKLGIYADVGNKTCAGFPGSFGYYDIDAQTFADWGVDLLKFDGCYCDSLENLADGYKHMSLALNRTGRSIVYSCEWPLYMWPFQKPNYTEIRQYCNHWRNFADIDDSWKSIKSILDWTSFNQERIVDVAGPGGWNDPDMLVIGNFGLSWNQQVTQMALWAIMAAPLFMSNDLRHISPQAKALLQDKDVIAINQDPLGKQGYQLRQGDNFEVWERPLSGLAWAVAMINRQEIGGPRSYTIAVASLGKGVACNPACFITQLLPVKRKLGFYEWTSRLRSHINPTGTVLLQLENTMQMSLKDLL
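Fluorogenic readout (Ex 365/Em 440 nm) of 4-methylumbelliferone released from 1 mM 4-MU-alpha-galactoside by spleen homogenate, 40 min at 37C, pH 5.0. Data normalized to no-enzyme and enzyme controls; Hill-equation AC50 from compound titrations.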
N370S GC – inhibits or activates N370S mutant glucocerebrosidase | 330,000 compounds, 0.092% hits | AID 2101 | N370S GC spleen homogenate, 4MU-glucoside fluorescence | Potency, µM (highest dose often 59.4 µM), usual class: inhibitors
GAA inh – alpha-glucosidase (human) inhibition; Potency, µM (series often up to 76.9 µM), usual class: inhibitors; 200,000 compounds, 0.005% hits; purified human GAA, 4-MU-alpha-glucoside fluorescence
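Read-out is 4-methylumbelliferone fluorescence (Ex 365/Em 440 nm) after NaOH/glycine stop at pH 10. Enzyme 4 nM, substrate 400 uM, pH 5.0 citrate buffer, 20 min room temperature; AC50 from Hill-equation concentration-response.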
GLA inh pH 4.5 – inhibitors of human alpha-galactosidase A at pH 4.5; activity change, negative = inhibition, % at 105 µM; purified enzyme, 4-MU-alpha-Gal fluorescence, pH 4.5; P06280; 230,000 tested, under 10 active
GAA glycogen – inhibitors or activators of human alpha-glucosidase glycogen cleavage; P10253; recombinant GAA, glycogen substrate, Amplex Red glucose oxidase fluorescence; Potency, µM (series often up to 76.4 µM), hits mostly inhibitors; 300,000 compounds, 0.38% hits;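 also: the screen sought inhibitors and activators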
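qHTS, 1536-well; enzyme 4 nM final; cpd up to 77 uM; substrate bovine liver glycogen 30 ug; 50 mM citrate/phosphate pH 5.0, 0.01% Tween-20; 37 C, 40 min; Amplex Red detection 45 min RT; Hill fit → AC50.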
GAA spleen mod – inhibitors or activators of human alpha-glucosidase in spleen homogenate. AID 2112. human spleen homogenate, 4-MU-alpha-glucoside fluorescence. Potency, µM (titrated, usually from 79.9 µM), usual class: inhibitors. 240,000 compounds, 0.006% hits
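AC50 values come from Hill-equation fits of concentration-response data, normalized to no-enzyme and full-activity controls. Enzyme source: 1 ug human spleen homogenate; 1 mM fluorogenic 4-MU glucoside, pH 5.0 citrate buffer, 37 C, 40 min.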
Numbers stand for hits; . = inactive; ? = inconclusive; / = not tested or not shown; [ ] = another dose, or the depositor's remark. Calls follow the shape of the dose curve; as a rule, active = well fitted curve in the direction sought with a large enough effect; inconclusive = small, poorly fitted or top-dose-only effect, or another doubt; inactive = no such curve, though single readings can be large; an effect the other way counts as inactive or inconclusive.

SMILES	GLA spleen mod	N370S GC	GAA inh	GLA inh pH 4.5	GAA glycogen	GAA spleen mod
Cc1nnsc1C(=O)NNS(=O)(=O)c1ccccc1	.	.	.	.	28µM	.
O=C(NN=C1C2CC3CC(C2)CC1C3)c1ccncc1	.	.	.	.	?	.
COc1cc(Cl)ccc1NC(=S)N(CCCN1CCOCC1)Cc1cn(C)c2ccccc12	.	7.1µM	.	.	.	.
O=C(c1cc(COc2ccc(F)cc2Cl)on1)N1CCCCCCC1	/	.	/	/	/	/
Cc1cccc(C)c1NC(=S)N(Cc1ccco1)C1CCN(C(C)C)CC1	.	.	.	.	.	.
Cc1ccc(OCCC(=O)N2CCN(c3ccc(O)cc3)CC2)cc1	.	.	/	.	13µM	.
O=C(Nc1ccc(Cl)c(Cl)c1)N(CCCN1CCOCC1)Cc1cccs1	.	13µM	.	.	.	.
COc1ccc2[nH]c(C(=O)O)c(NS(=O)(=O)c3ccc(Cl)s3)c2c1	.	.	.	.	9.9µM	.
CSc1ccccc1NC(=O)COC(=O)Cc1cccs1	.	.	.	.	.	.
COC1=CC(=O)C(C(=O)c2ccccc2)=CC1=O	.	.	/	.	/	.
O=C(CCS(=O)(=O)c1ccccc1)NCc1ccccc1	/	.	/	/	.	/
Nc1sc(-c2ccccc2)cc1C(=O)O	.	.	.	.	25µM	.
O=C(Nc1ccc(N2CCOCC2)cc1)NC1CCCCC1	.	.	.	.	?	.
COc1ccc(C2(O)CCN(Cc3nnnn3Cc3ccc(F)cc3)CC2)cc1	.	.[2.35 µM]	.	.	.	.
CC(=O)Nc1sc2c(c1C(c1cccc(Cl)c1)N1CCN(CCO)CC1)CCCC2 (configuration not stated)	.	18µM	.	.	.	.
O=C1CC(c2ccc(O)c(O)c2)Oc2c1ccc(O)c2O (configuration not stated)	.	.	/	.	11µM	.
NC(=O)N/N=C/c1coc2ccc(O)cc2c1=O	.	.	.	.	16µM	.
COc1ccc(C(=O)N2CCN(Cc3cc(OC)c(O)c(OC)c3)CC2)cc1OC	.	.	.	.	20µM	.
O=c1c2ccccc2nc(COc2ccccc2)n1/N=C/c1ccc(O)c(O)c1	.	.	/	.	16µM	.
O=C(CCCn1c(SCC(=O)c2ccc(O)c(O)c2)nc2ccccc2c1=O)NCC1CCCO1 (configuration not stated)	.	.	.	.	5.6µM	.
Cn1nc(C(=O)OCC(=O)NC2CCS(=O)(=O)C2)c2ccccc2c1=O (configuration not stated)	.	.	.	.	.	.
C=CCNC(=O)/C(C#N)=C/c1c(N2CCCCCC2)nc2ccccn2c1=O	/	.	/	/	.	/
COc1ccc(CCN2C(=O)CC(Nc3ccc(N4CCOCC4)cc3)C2=O)cc1OC (configuration not stated)	.	.	.	.	16µM	.
COc1cc(C)c(Cl)cc1S(=O)(=O)n1cnc2ccccc21	.	.	.	.	.	.
Cc1nc(NS(=O)(=O)c2ccccc2)sc1NC(=O)OCCN(C)C	.	.	.	.	25µM	.
Cc1c(NC2=C(Cl)C(=O)N(c3ccccc3Cl)C2=O)c(=O)n(-c2ccccc2)n1C	.	.	.	.	.	.
CCc1ccc(NC(=O)Nc2cccs2)cc1	.	.	.	.	?	.

Compound activity: PubChem BioAssay, National Center for Advancing Translational Sciences (NCATS)
